# HCMV inh = human cytomegalovirus inhibition; HFF cells, HCMV-luciferase reporter, 72 h; hits give low values; activity change, negative = inhibition, % at 57.5 µM; hit rate 4.5% among 410,000; in the data active = activity change below about -60%; inconclusive = no clear call, values can overlap the other calls; inactive = above about -39%; also: % is scaled to controls: 0 for no effect and ±100 for the full control effect
#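 Screen run at 2 compound doses on HFFs infected with reporter HCMV, MOI 1 PFU/cell. Luciferase activity from cell lysates at 72 h post infection gave inhibition relative to buffer-only and Salinomycin wells.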
# Cycloheximide cs = counter-screen hit for Shiga toxin inhibitors, cycloheximide; cell reporter, cycloheximide protein synthesis inhibition counterscreen; max response, %; hit rate 12% among 300,000; AID 2314; in the data active = max response mostly above about 13%, no sharp cut-off; inactive = mostly below about 14%; also: read at 38.3 µM for the half of the compounds with a filed dose; 0% is about no effect
# Shiga inhibitor = inhibitors of Shiga toxin in Vero cells; Vero cells, Shiga toxin protein synthesis inhibition reporter; inhibition, % at 38.7 µM; hit rate 9.2% among 290,000; AID 2315; in the data active = inhibition mostly above about 28%, no sharp cut-off; inactive = mostly below about 43%; also: 0% is about no effect
# Pf growth 48h = P. falciparum growth inhibition at 48 hours (one generation). P. falciparum luciferase growth in erythrocytes, 48 h. Potency, µM (top dose mostly 28.7 µM), without a hit: at the top dose activity change, negative = inhibition, actives largely listed as inhibitors. hit rate 5.9% among 310,000. AID 504832; also: potency is read from the fitted curve at half-maximal effect; % is scaled to controls: 0 for no effect and ±100 for the full control effect
#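 Growth was read as firefly luciferase luminescence after a 48 h, 37 C, 5% CO2 exposure of compounds to reporter-bearing P. falciparum cultures (0.1% parasitemia, 2% hematocrit final) in Albumax-supplemented RPMI 1640.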
# Pf growth 96h = P. falciparum growth inhibition at 96 hour, primary screen for plastid delayed-death inhibitors | AID 504834 | P. falciparum luciferase reporter growth, 96 h | Potency, µM (series often up to 28.7 µM), inactives show top-dose activity change, negative = inhibition, usual class: inhibitors | hit rate 6.9% among 320,000; also: potency is read from the fitted curve at half-maximal effect; % is scaled to controls: 0 for no effect and ±100 for the full control effect
#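 Delayed-death screen, second-generation endpoint: infected erythrocytes, 2% hematocrit, 0.05% parasitemia final; 96 hours at 37 C, 5% CO2; luciferase detection reagent; luminescence decrease equals reduced growth.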
# * = called active by the depositor; u = inconclusive; x = no result shown; [ ] = another dose, or the depositor's remark. Most compounds without a hit are left out; they make up all but 20% or so of the library. Unless noted, calls follow the shape of the dose curve; as a rule, active = well fitted inhibition curve with a large enough effect; inconclusive = small, poorly fitted or top-dose-only effect, or another doubt; inactive = no such curve, though single readings can be large or run the other way.
SMILES,HCMV inh,Cycloheximide cs,Shiga inhibitor,Pf growth 48h,Pf growth 96h
c1ccc(CNc2nc(-c3cccs3)nc3ccccc23)cc1,-73.9*,-0.9,8.3,u,u
CCOC(=O)c1c(C)[nH]c2cc(Br)c(OC)cc12,27.3,17.5*,0.8,u,-6.1%
C/C(=N\NC1=NCCN1)c1ccc(N)c([N+](=O)[O-])c1,24.5,11.9*,6.4,2.08µM*,u
O=c1c2sc3ccccc3c2[nH]c(=S)n1CCN1CCOCC1,-26.1,2.9,39.2,10.5%,-0.4%
CN(C)CCCNc1ccc(-c2cc(Nc3cccc(Cl)c3)ncn2)cn1,-37.5,1.3,-4.8,1.85µM*,0.928µM*
CC(C)[C@H](NC(=O)c1ccccc1)C(=O)OCc1nnc(-c2ccccc2)o1,-0.2,13.3,23.5,22.9%,10.2%
COC(=O)CN(c1cccc(F)c1)S(C)(=O)=O,44.5,-0.8,-8.4,1.6%,x
CCNCc1nc2cc(Cl)ccc2c(=O)[nH]1,-69.1*,-6.6,-14.7,2.6%,35.3%
c1ccn2c(SCc3ccc4c(c3)OCO4)nnc2c1,65.3,40.3*,113.6*,60.1%,57.0%
COc1ccccc1N1CCN(C(=O)c2cn(Cc3ccccc3)nc2-c2cccnc2)CC1,-0.5,x,x,u,9.28µM*
CCOC(=O)C(=O)Nc1nc(-c2ccc3c(c2)CCN3C(=O)C2CC2)c(C)s1,5.2,19.9*,47.2,5.0%,-24.6%
Cc1cccc(NC(=O)c2ccccc2-c2ccccc2)c1,-104.4*,-6.7,-1.5,12.6%,-5.3%[5.75 µM]
c1ccc(-c2[nH]c(-c3ccccc3)[n+](CC3CO3)c2-c2ccccc2)cc1 (centres undefined),u,49.6*,28.1,u,10.4µM*
CC(C)C12CN3CC(C(C)C)(CN(C1)C3c1ccc([N+](=O)[O-])o1)C2=O (centres undefined),-72.4*,-1.8,3.9,2.08µM*,27.8%
COc1ccc(C(=O)/C=C/C(=O)N(CC(=O)NC2CCCCC2)Cc2ccccc2OC)c(O)c1,-97.5*,4.0,25.2,9.28µM*,u
O=S1(=O)N[C@H](Cc2ccccc2)COc2cccc(N3CCCCC3)c21,-12.6,x,x,x,x
O=C(CCCC1=NS(=O)(=O)c2ccccc2N1)OCc1ccc(Cl)cc1,-13.1,1.6,21.8,u,u
NC(=O)C1CCN(C(=O)c2ccc(NC3=NC4CS(=O)(=O)CC4S3)cc2)CC1 (centres undefined),7.1,-9.7,-7.3,x,33.0%
NC(N)=N/N=C(\N=Nc1ccccc1)c1ccc(Cl)cc1,206.9,x,x,x,x
COc1ccc(-c2nc(CSCC(=O)NC3CCCc4ccccc43)c(C)o2)cc1OC (centres undefined),-27.0,-0.9,-12.4,x,8.28µM*
CNc1nc(OC)nc(N(C#N)CN2C(=O)c3ccccc3S2(=O)=O)n1,-24.7,6.8,7.3,-1.5%,u
O=C(Cn1c(=O)n(Cc2ccco2)c(=O)c2ccccc21)Nc1cccc(Cl)c1,-36.8,22.9*,30.5*,u,u
Cc1sc2cc(-c3cccc([N+](=O)[O-])c3)c(-c3cccc([N+](=O)[O-])c3)c[n+]2c1C,-20.3,-2.2,15.8,0.928µM*,0.828µM*
COc1cccc(C=O)c1OCCCOc1cccc2cccnc12,98.0,38.3*,66.0*,112.7%,0.0%
Cc1ccccc1OCC(=O)N/N=C/c1ccccn1,-25.7,11.4,35.1*,-13.4%,14.1%
SMILES,HCMV inh,Cycloheximide cs,Shiga inhibitor,Pf growth 48h,Pf growth 96h
Cc1c(C(=O)NCCc2ccc3c(c2)OCCO3)oc2ccccc12,-8.0,1.2,6.6,x,2.4%
COc1ccc(OC)c(NC(=O)CC2SC(=Nc3ccc(F)cc3)N(CCC3=CCCCC3)C2=O)c1 (centres undefined),1.9,12.5*,-0.8,u,4.15µM*
O=C(c1cnccn1)N1CC(=O)N2[C@H](C1)[C@@H](c1ccc(Br)cc1)[C@@H]2CO,-3.7,x,x,x,x
CCC/C=N/NC(=O)CNC(=O)c1ccccc1Cl,-67.9*,5.2,4.8,38.6%,5.7%
CCOc1ccccc1NC(=O)COC(=O)c1nc2nccc(C)n2n1,-34.1,x,x,x,x
O=S(=O)(NCCc1c[nH]c2ccccc12)c1ccc(F)cc1,16.7,x,x,x,x
O=C(NCc1csc(-c2ccccc2)n1)c1ccco1,14.9,26.9*,60.1*,x,99.7%
Cc1ccc(/C(O)=C2/C(=O)C(=O)OC2c2ccc(Cl)cc2)cc1 (centres undefined),10.2,23.7*,20.4,-2.2%,72.4%
COC(=O)c1ccc(COC(=O)c2cccnc2Cl)cc1,30.4,37.2*,96.9,47.5%,71.5%
CCN(CC)CCNS(=O)(=O)c1ccc2c3c(cccc13)C(=O)N2,22.7,1.4,-11.1,4.4%,0.0%
O=C(CSc1nnc(-c2ccccn2)o1)Nc1ccccc1F,56.2,25.5*,73.5*,133.6%,u
COc1ccc2c(c1OC)C(=O)OC2Nc1ncccc1C (centres undefined),69.6,-1.6,-12.7,21.3%,74.3%
O=C(Oc1ccc([N+](=O)[O-])cc1)c1cc(-c2ccccc2)nc2ccccc12,-6.6,-1.7,27.6,20.5%,0.0%
Cc1cc(NC(=O)c2ccc(NC(=O)C(C)C)cc2)no1,41.2,32.2,77.1,64.8%,x
COc1ccc(OCC(O)CN2CCc3ccccc3C2)cc1 (centres undefined),70.3,-2.3,-3.1,8.5%,25.5%
CCc1ccc(NC(=O)CC(c2cc(OC)c(OC)c(OC)c2)N2Cc3ccccc3C2=O)cc1 (centres undefined),-0.7,x,x,x,x
Cc1c(Cl)cccc1NC(=O)CSc1nc(=O)n(CCCN2CCOCC2)c2c1CCC2,6.5,x,x,u,u
CCc1nc2c(OCc3ccccc3)cccn2c1N(C)C(C)=O,-35.3,x,x,x,x
COc1ccccc1C1=CC(=O)C[C@H](c2ccc3c(c2)OCO3)C1,-4.2,x,x,-7.5%,10.6%
COC(=O)c1ccc(CNC(=O)c2ccc(NS(=O)(=O)c3ccc4[nH]c(=O)[nH]c4c3)cc2)cc1,-19.0,x,x,3.8%,31.9%
CC(=O)Oc1c(-c2ccc(Br)o2)oc2ccccc2c1=O,7.9,12.8*,39.2,u,0.0%
CN=C(C)/C(C(=O)OC)=C(/O)c1ccccc1F,-9.7,-1.3,-5.7,0.4%,-2.0%
C/C(=N\NC(=O)c1cc(-c2ccncc2)nc2ccccc12)c1ccc(OC(F)F)cc1,-11.9,-4.3,-5.0,-26.8%,3.29µM*
CCCCNC(=O)COc1ccccc1[N+](=O)[O-],-0.3,24.7*,76.9*,60.7%,59.5%
CN(CC(=O)Nc1ccc(F)cc1)C(=O)c1ccncc1,-72.5*,7.1,-5.4,-5.8%,u
SMILES,HCMV inh,Cycloheximide cs,Shiga inhibitor,Pf growth 48h,Pf growth 96h
Cc1cc(C(=O)c2ccccc2)nc2ccccc12,3.2,1.3,-16.1,19.1%,x
CCN1CCN(c2oc(/C=C/c3ccccc3)nc2C#N)CC1,20.6,42.1*,38.2,-2.1%,6.3%
CN1CCN(c2ccc(CNC(=O)C3(C)Cc4c(-c5ccccc5)ccnc4O3)cc2)CC1 (centres undefined),-11.3,x,x,x,x
COc1ccc(C2CC(=O)c3c(C)nc(N4CCN(Cc5ccccc5)CC4)nc3C2)cc1OC (centres undefined),-97.7*,3.1,15.7,8.28µM*,10.4µM*
Cc1cc(N2CCOCC2)n2nc(C)c(-c3ccc(Cl)cc3)c2n1,u,0.8,-4.7,-11.3%,-19.6%
Nc1c(Cl)ncnc1N/N=C/c1cccnc1,-13.4,15.1*,14.4,25.0%,7.2%
CCOC(=O)c1ccc(NC(=O)c2ccc(C)c(S(=O)(=O)N3CCOCC3)c2)cc1,u,-1.0,-4.6,x,76.0%
CCCCN(C)Cc1cc(=O)oc2ccc3ccccc3c12,37.9,-2.4,-4.0,-14.5%,16.6%
